Screening results as filed in PubChem.
Shown are actives, neighbours in structure and some others; about 12% of the full set was active somewhere.
G9a inh: G9a (human) methyltransferase inhibition; Potency, µM (doses to about 102 µM), most hits filed as inhibitors; hit rate 8.8% among 350,000; G9a H3K9 monomethylation, AlphaScreen, 2 h; Q96KQ7; AID 504332; further: nearly all actives have a fitted effect of over 75% in size
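AlphaScreen detection with an anti-monomethyl H3K9 antibody quantified product after a 2 h room-temperature reaction containing 500 nM biotinylated H3K9 peptide, 20 µM SAM and 20 nM enzyme, which had been preincubated 15 min with compound.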
HP1b binding inh: HP1-beta chromodomain-methylated histone interaction inhibition; AlphaScreen HP1-beta / biotin-H3K9me3 peptide binding; Potency, µM (titrated, usually from 114 µM), hits mostly inhibitors; hit rate 0.56% among 390,000; further: nearly all actives have a fitted effect of over 70% in size
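Compound inhibition of the preformed complex between 50 nM HP1-beta and 50 nM biotinylated H3K9me3 peptide was read by AlphaScreen. Buffer was PBS pH 7.4 with 0.01% Tween-20. Incubations ran 30 min at room temperature, with 10 ug/mL donor/acceptor beads.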
BAZ2B block: inhibitors of human BAZ2B bromodomain | AlphaScreen BAZ2B-H3K14Ac peptide displacement | Q9UIF8 | Potency, µM (top dose mostly 114 µM), usual class: inhibitors | hit rate 4.4% among 360,000; further: nearly all actives have a fitted effect of over 60% in size
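Inhibition is scored as reduced AlphaScreen emission. The BAZ2B/b-H3(5-23)K14Ac complex (50 nM each) in PBS pH 7.4, 0.01% Tween-20 meets compound (up to 110 uM) for 30 min at RT before bead addition.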
Sfp inh: inhibitors of Bacillus subtilis Sfp phosphopantetheinyl transferase; AID 1490; hit rate 3.5% among 310,000; Potency, µM, most hits filed as inhibitors; Q9F4F7; Biochemical Sfp PPTase activity, qHTS;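 further: the enzyme is Sfp with the accession as filed and its product quenches rhodamine fluorescence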
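Compounds were incubated with enzyme (final 15 nM) for 15 min at room temperature before substrate addition started the reaction. Fluorescence at 525 nm excitation, 598 nm emission was recorded immediately and after 30 minutes.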
JMJD2A Tudor inh: inhibitors of human JMJD2A Tudor domain; Potency, µM (doses to about 114 µM), hits mostly inhibitors; AlphaScreen JMJD2A-Tudor / H3K4me3 peptide binding; AID 504339; hit rate 4.4% among 390,000; further: nearly all actives have a fitted effect of over 50% in size
Target sequence (O75164 whole entry, looked up, the tested form may be a part): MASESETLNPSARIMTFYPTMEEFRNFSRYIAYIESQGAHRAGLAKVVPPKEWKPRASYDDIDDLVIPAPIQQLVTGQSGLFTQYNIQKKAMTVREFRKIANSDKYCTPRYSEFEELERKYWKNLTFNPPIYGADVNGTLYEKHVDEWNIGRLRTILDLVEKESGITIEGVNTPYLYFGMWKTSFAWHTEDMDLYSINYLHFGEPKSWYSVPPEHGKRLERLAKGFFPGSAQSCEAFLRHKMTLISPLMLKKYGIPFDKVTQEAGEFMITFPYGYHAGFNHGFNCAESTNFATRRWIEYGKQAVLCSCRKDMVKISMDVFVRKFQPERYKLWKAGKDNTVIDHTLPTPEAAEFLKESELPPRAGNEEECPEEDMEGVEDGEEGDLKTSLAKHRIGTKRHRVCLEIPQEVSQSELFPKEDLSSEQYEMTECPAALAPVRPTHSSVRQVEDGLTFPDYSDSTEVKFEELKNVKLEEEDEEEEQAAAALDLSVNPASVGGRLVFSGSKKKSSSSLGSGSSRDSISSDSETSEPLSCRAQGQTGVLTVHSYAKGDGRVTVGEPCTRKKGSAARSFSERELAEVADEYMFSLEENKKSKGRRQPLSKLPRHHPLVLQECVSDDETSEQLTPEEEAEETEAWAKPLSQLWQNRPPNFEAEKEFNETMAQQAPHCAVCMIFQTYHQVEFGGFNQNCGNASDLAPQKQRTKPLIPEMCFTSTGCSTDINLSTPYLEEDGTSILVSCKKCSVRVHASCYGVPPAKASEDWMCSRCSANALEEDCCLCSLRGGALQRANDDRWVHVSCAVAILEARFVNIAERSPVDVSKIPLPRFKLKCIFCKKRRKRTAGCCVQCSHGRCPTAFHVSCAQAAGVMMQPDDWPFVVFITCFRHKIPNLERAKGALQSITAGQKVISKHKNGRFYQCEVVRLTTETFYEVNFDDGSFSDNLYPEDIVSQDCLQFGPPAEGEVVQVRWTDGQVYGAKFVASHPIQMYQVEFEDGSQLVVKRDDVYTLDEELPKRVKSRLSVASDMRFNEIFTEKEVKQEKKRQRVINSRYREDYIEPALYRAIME
Large screens that a line does not name were inactive. The call rests on the fitted dose curve; in most records, active means well fitted curve in the direction sought with a large enough effect; inconclusive means small, poorly fitted or top-dose-only effect, or another doubt; inactive means no such curve, though single readings can be large; an effect the other way counts as inactive or inconclusive.

COc1ccc(N(Cc2cccs2)C(=O)c2ccccc2C)cc1	none (no result: Sfp inh)
O=C(COc1ccc(Cl)cc1)N1CCN(C(=O)c2ccccc2F)CC1	none
COCCNCCCCOc1c(Cl)cc(C)cc1Br	BAZ2B block 50µM, JMJD2A Tudor inh 3.2µM (no result: G9a inh)
Cc1cc2nn(-c3ccccc3)nc2cc1NC(=O)Cc1ccc(Cl)cc1	G9a inh 14µM (no result: Sfp inh)
O=C(Cn1cnc2c(OCc3ccccc3)ncnc21)NCCCc1ccccc1	none (no result: G9a inh, BAZ2B block, Sfp inh)
COc1cccc(CN2CCNC(=O)C2CC(=O)NC2CCOCC2)c1OC (stereo not given)	G9a inh 44.7µM
CCCCn1c(=N)n(CC(=O)c2ccc([N+](=O)[O-])cc2)c2ccccc21	G9a inh 40µM, Sfp inh 56µM (no result: HP1b binding inh, JMJD2A Tudor inh)
COc1cccc(-c2nc(CS(=O)(=O)CC(=O)NCCc3ccc(Cl)cc3)c(C)o2)c1	none (no result: Sfp inh)
N#Cc1nc(COc2ccccc2)oc1N1CCN(c2cccc(Cl)c2)CC1	G9a inh inconclusive, BAZ2B block inconclusive
COc1ccc(/C=N/Nc2nc(C)cc(-c3ccccc3)n2)c(OC)c1	none
COc1ccc(S(=O)(=O)N2CCC(c3nnc(-c4ccccc4C)o3)CC2)c(OC)c1	G9a inh 8.91µM (no result: Sfp inh)
CCC(C)NCCOCCOc1cc(C)c(Cl)c(C)c1 (stereo not given)	G9a inh inconclusive, HP1b binding inh inconclusive, BAZ2B block 79.4µM, JMJD2A Tudor inh 3.98µM
O=C(COC(=O)[C@@H]1CC(O)CN1S(=O)(=O)c1ccc([N+](=O)[O-])cc1)NC12CC3CC(CC(C3)C1)C2 (stereo not given in full)	G9a inh 20µM
CCCNC(=O)Nc1ccc(NC(C)=O)cc1	JMJD2A Tudor inh inconclusive
CC(=O)c1cccc(NC(=O)Cn2c(=O)oc3cc(S(=O)(=O)NCc4ccccc4)ccc32)c1	none (no result: Sfp inh)
Cc1ccc(S(=O)(=O)NCC(=O)N(c2ccccc2)C(C(=O)NCc2ccccc2)c2ccco2)cc1 (stereo not given)	Sfp inh 79µM
Cc1ccccc1NC(=O)c1c(C)[nH]c(=S)c(C#N)c1-c1ccc(Cl)cc1	G9a inh inconclusive
COc1ccccc1NS(=O)(=O)c1cc(NC(=O)Nc2ccc(Cl)cc2Cl)ccc1N1CCCCC1	G9a inh 3.5µM, HP1b binding inh inconclusive
CCNC(=O)/C(=C/c1cccc([N+](=O)[O-])c1)NC(=O)c1ccc(C)cc1	none
CCN1CCN(CCCNC(=O)c2ccc(/C=C3/Sc4ccccc4N(Cc4ccccc4F)C3=O)cc2)CC1	G9a inh inconclusive, BAZ2B block inconclusive, Sfp inh 50µM, JMJD2A Tudor inh 40µM
CCCCN(C(=O)CSc1nnc(Nc2ccccc2)s1)c1c(N)n(CCC)c(=O)[nH]c1=O	G9a inh 39.8µM
Oc1ccc2ccccc2c1CNc1ccc2ccccc2c1	HP1b binding inh inconclusive, JMJD2A Tudor inh 31.6µM (no result: G9a inh, BAZ2B block, Sfp inh)
O=C(Nc1ccccc1C(=O)OCc1cc(=O)n2ccsc2n1)c1ccc(Cl)cc1	none (no result: Sfp inh)
COc1ccc(CCn2c(-c3ccc(Cl)cc3)n[nH]c2=S)cc1OC	G9a inh 2.2µM, BAZ2B block inconclusive, Sfp inh inconclusive
CCCn1c(C(C)NS(=O)(=O)c2ccccc2)n[nH]c1=S (stereo not given)	G9a inh 20µM, JMJD2A Tudor inh inconclusive
COC(=O)c1[nH]c2cc(OC)ccc2c1N=CN(C)C	G9a inh 39.8µM
CCN(CC)CCN(Cc1cc2cc3c(cc2[nH]c1=O)OCCO3)C(=S)NC	none (no result: G9a inh)
Cc1nccn1CCCNC(=O)CC1C(=O)NCCN1Cc1ccccc1C(F)(F)F (stereo not given)	G9a inh inconclusive
COc1ccc(OC)c(S(=O)(=O)N/N=C(/C)c2ccc3c(c2)OCO3)c1	G9a inh 31.6µM
Cc1c(Cl)cccc1NC(=O)c1ncn[nH]1	G9a inh 11µM, BAZ2B block 20µM, JMJD2A Tudor inh 25µM
CSc1ccc(C(=S)N2CCCC2)cc1	G9a inh 32µM, HP1b binding inh inconclusive, Sfp inh 50µM
CC1=Nc2nc(N3CCCCCC3)c(C#N)c3c4c(nc(c23)N1)N(c1ccc2ccccc2c1)C(=O)C4	none (no result: G9a inh, BAZ2B block, Sfp inh)
Cc1ccc(NC(=O)CN2C(=O)N/C(=C/c3cc(C)n(-c4ccc(C(=O)O)cc4)c3C)C2=O)cc1	G9a inh 28.2µM, BAZ2B block 39.8µM, JMJD2A Tudor inh 79.4µM
COc1ccccc1-c1noc(-c2ccc(N3CCN(C)CC3)c([N+](=O)[O-])c2)n1	none (no result: Sfp inh)
